The structures appear in SMILES notation. Inconclusive results are not listed. Calls of active or inactive are those of the source. Calls come from the whole dose curve; as a rule, active = well fitted curve in the direction sought with a large enough effect; inconclusive = small, poorly fitted or top-dose-only effect, or another doubt; inactive = no such curve, though single readings can be large; an effect the other way counts as inactive or inconclusive.

Test [1] can be described thus: NS1 protein of Zika virus - qHTS assay to identify small molecule inhibitors in human HEK 293 cells (AID 1347053). Note: nearly all actives have a fitted effect of over 55% in size. The essentials:
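Following 20 h seeding, HEK 293 cells took compound, then 1 h later ZIKV MR766 (MOI = 0.5). Incubation ran 24 h at 37 C before TR-FRET detection of NS1; a drop in signal indicates inhibition.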

Test [2] can be described thus: qHTS of pediatric cancer cell lines to identify multiple opportunities for drug repurposing: Primary screen for TC32 cells (AID 1347089). Note: nearly all actives have a fitted effect of over 60% in size. The essentials:
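Luminescent ATP read-out (CellTiter-Glo) of metabolically active TC32 cells after 48 h exposure. Concentration-response curves came from 11-point (MIPE, 0.78 nM–46 µM) or 8-point (NPC, 0.59 nM–46 µM) primary titrations; follow-up used 11 points.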
Background: Quantitative high-throughput screening tests each substance at several concentrations.

Test [3] can be described thus: qHTS of pediatric cancer cell lines to identify multiple opportunities for drug repurposing: Primary screen for DAOY cells (AID 1347090). Note: nearly all actives have a fitted effect of over 55% in size. The essentials:
(§1)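 Cell viability, CellTiter-Glo luminescence; 500-1,000 cells/well, 8- or 11-point titration, 48 h compound exposure at 37 degrees C, 5% CO2. Controls: DMSO neutral, bortezomib 2.3 µM final as positive.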

A short description of test [4]: qHTS of pediatric cancer cell lines to identify multiple opportunities for drug repurposing: Primary screen for SJ-GBM2 cells (AID 1347091). In short, it runs like this:
as §1
Potency is the fitted concentration of half-maximal effect.

For `c1ccc(-c2nn3c(c2-c2ccnc4cc(OCCN5CCOCC5)ccc24)CCC3)nc1`, the Potency result in test [1], in test [2] and in test [3] was “inactive” throughout.
On to `COc1ccc2nc(S(=O)Cc3ncc(C)c(OC)c3C)[nH]c2c1` (stereo not given), for which the Potency entry in test [1], in test [2], in test [3] and in test [4] was “inactive” each time.
Take `COc1ccc([C@@H]2CC(=O)c3c(O)cc(O[C@@H]4O[C@H](CO[C@@H]5O[C@@H](C)[C@H](O)[C@@H](O)[C@@H]5O)[C@@H](O)[C@H](O)[C@@H]4O)cc3O2)cc1O`: the Potency result in test [1], in test [2], in test [3] and in test [4] was “inactive” throughout.
`CC(c1cc2ccccc2s1)N(O)C(N)=O` (stereo not given): the Potency entry in test [1], in test [2], in test [3] and in test [4] was “inactive” in each case.
For `COc1ccc(CC2=NN3C([C@@H](CCc4ccccc4)[C@@H](C)O)=NC(C)C3C(=O)N2)cc1OC` (stereo not given in full), the Potency result in test [1], in test [2], in test [3] and in test [4] was “inactive” in each case.
On to `CNC(=O)c1ccc(N2C(=S)N(c3ccc(C#N)c(C(F)(F)F)c3)C(=O)C2(C)C)cc1F`, for which the Potency entry in test [1], in test [2] and in test [3] was “inactive” in each case.
For `O=C1[C@H](Cc2ccc(O)cc2)N2C(=O)CCN(C(=O)NCc3ccccc3)[C@H]2CN1Cc1cccc2ccccc12`, the Potency in test [1] was 9.35 µM (active); in test [2] it was 11.7 µM (active); in test [3] it was 14.8 µM (active); in test [4] it was 10.5 µM (active).
For the molecule `NC(=O)c1ccc(-c2nc(-c3ccc4c(c3)OCO4)c(-c3ccccn3)[nH]2)cc1`, the Potency result in test [1], in test [2], in test [3] and in test [4] was “inactive” in each case.
In the case of `Cc1cc(SCc2sc(-c3ccc(C(F)(F)F)cc3)nc2C)ccc1OCC(=O)O`, the Potency result in test [1], in test [2] and in test [3] was “inactive” throughout.
On to `C[C@]12CC[C@H](O)CC1=CC[C@@H]1[C@H]2CC[C@]2(C)C(c3cccnc3)=CC[C@H]12`, for which the Potency result in test [1], in test [2] and in test [3] was “inactive” throughout.
Regarding `COc1ccccc1-c1cccc(-c2c(O)c3cc(C#N)c(Cl)cc3[nH]c2=O)c1`, the Potency result in test [1], in test [2] and in test [3] was “inactive” in each case.
With `COc1ccc(CCN2CCN(CCCc3ccccc3)CC2)cc1OC`, the Potency result in test [1], in test [2], in test [3] and in test [4] was “inactive” each time.
In the case of `CCN(CC)CCCC(C)Nc1nc(C)cc(Nc2ccc3nc(C)cc(N)c3c2)n1` (stereo not given), the Potency entry in test [1], in test [2], in test [3] and in test [4] was “inactive” in each case.
Turning to `CNC(=O)c1ccc(C)c(-n2c(C)cc(OCc3ccc(F)cc3F)c(Br)c2=O)c1`, the Potency entry in test [1], in test [2], in test [3] and in test [4] was “inactive” throughout.
For `O=C(C=Cc1ccc(/C=C/C(=O)Nc2ccc(C3=NCCN3)cc2)cc1)Nc1ccc(C2=NCCN2)cc1`, the Potency entry in test [1], in test [2], in test [3] and in test [4] was “inactive” throughout.
For `CCCn1c(=O)c2[nH]c(C34CC5CC3C[C@@H](C5)C4)nc2n(CCC)c1=O`, the Potency entry in test [1], in test [2] and in test [3] was “inactive” each time. Besides, the Potency in test [4] was 16.6 µM (active).
Regarding `COc1cc(Oc2ccnc3cc(OC)c(OC)cc23)ccc1NC(=O)NC(C)c1nccs1` (stereo not given), the Potency entry in test [1], in test [2] and in test [3] was “inactive” throughout.
As to `CCN(c1ccccc1)c1cc(NC)[n+](C)c(C)n1`, the Potency entry in test [1], in test [2] and in test [3] was “inactive” each time.
On to `CCCc1nc2c(C)cc(-c3nc4ccccc4n3C)cc2n1Cc1ccc(-c2ccccc2C(=O)O)cc1`, for which the Potency result in test [1], in test [2], in test [3] and in test [4] was “inactive” throughout.
Regarding `CCc1ccc(CCOc2ccc(CC3SC(=O)NC3=O)cc2)nc1` (stereo not given), the Potency entry in test [1], in test [2], in test [3] and in test [4] was “inactive” throughout.
For `CS(=O)(=O)Oc1ccc2c(NC(N)=O)c(C(=O)c3ccc(Cl)cc3Cl)oc2c1`, the Potency result in test [1] and in test [2] was “inactive” in each case. The values for the Potency in test [3] and in test [4] were 14.8 µM (active) and 3.32 µM (active), respectively.
Take `Cc1cc(C=c2sc3nc4ccccc4n3c2=O)c(C)n1-c1ccccc1`: the Potency result in test [1], in test [2], in test [3] and in test [4] was “inactive” in each case.
Regarding `CC1(C)SCCN(S(=O)(=O)c2ccc(OCC#CCO)cc2)[C@@H]1C(=O)NO`, the Potency entry in test [1], in test [2], in test [3] and in test [4] was “inactive” throughout.
For the molecule `Cn1cnc2c(F)c(Nc3ccc(Br)cc3Cl)c(C(=O)NOCCO)cc21`, the Potency entry in test [1], in test [2] and in test [4] was “inactive” throughout. Moreover, the Potency in test [3] was 14.8 µM (active).
As for `COc1cc2c(cc1OC)CN(CCc1ccc(NC(=O)c3cccc4c(=O)c5cccc(OC)c5[nH]c34)cc1)CC2`, the Potency result in test [1], in test [2] and in test [4] was “inactive” in each case.
For the molecule `Cc1ccc(-n2nc(C(C)(C)C)cc2NC(=O)Nc2ccc(OCCN3CCOCC3)c3ccccc23)cc1`, the Potency result in test [1], in test [2] and in test [4] was “inactive” each time.
For the molecule `NC(=O)C1CCCc2c1[nH]c1ccc(Cl)cc21` (stereo not given), the Potency entry in test [1], in test [2], in test [3] and in test [4] was “inactive” each time.
On to `Cc1c(CCOc2ccc(C(=O)O)cc2)c2cc(Cl)ccc2n1C(c1ccccc1)c1ccccc1`, for which the Potency result in test [1], in test [2] and in test [4] was “inactive” throughout.
For the molecule `Cn1c(=O)c(F)c(Nc2ccc(I)cc2F)c2c(=O)n(C[C@@H](O)CO)cnc21`, the Potency entry in test [1], in test [2] and in test [4] was “inactive” throughout. The Potency in test [3] was 18.7 µM (active).
Take `OCCn1cc(-c2cnc3nnn(Cc4ccc5ncccc5c4)c3n2)cn1`: the Potency result in test [1], in test [2] and in test [3] was “inactive” each time. In addition, the Potency in test [4] is 0.0059 µM (active).
As to `N#Cc1ccc(C(c2ccc(C#N)cc2)n2cncn2)cc1`, the Potency entry in test [1], in test [2] and in test [4] was “inactive” in each case.
In the case of `NC(=O)c1ccc(-c2nc(-c3ccc4c(c3)OCCO4)c(-c3ccccn3)[nH]2)cc1`, the Potency entry in test [1], in test [2], in test [3] and in test [4] was “inactive” throughout.
As for `O=C(O)[C@@H](c1ccc(OCc2ccc3ccccc3n2)cc1)C1CCCC1`, the Potency entry in test [1], in test [2], in test [3] and in test [4] was “inactive” in each case.
Turning to `Cc1ccnc(NS(=O)(=O)c2ccc(NC(=O)Nc3ccc(S(=O)(=O)Nc4nccc(C)n4)cc3)cc2)n1`, the Potency entry in test [1], in test [2] and in test [3] was “inactive” in each case. Besides, the Potency in test [4] is 16.6 µM (active).

The record behind these values is PubChem BioAssay (NCATS).
